Experimental findings from publication PMC7819943, “Rice protein-binding microarrays: a tool to detect cis-acting elements near promoter regions in rice” are described below.

In all, about 39,000 sequences were measured (“fluorescence intensity (a.u.)”: median about 4,300, highest 2% from about 39,000 on). The entries come from a sample that favours the highest values as a whole.

For the assay, the target named is T1, OsSMF1 (Oryza sativa, UniProt Q6ZLB0 1-436).
T1 sequence: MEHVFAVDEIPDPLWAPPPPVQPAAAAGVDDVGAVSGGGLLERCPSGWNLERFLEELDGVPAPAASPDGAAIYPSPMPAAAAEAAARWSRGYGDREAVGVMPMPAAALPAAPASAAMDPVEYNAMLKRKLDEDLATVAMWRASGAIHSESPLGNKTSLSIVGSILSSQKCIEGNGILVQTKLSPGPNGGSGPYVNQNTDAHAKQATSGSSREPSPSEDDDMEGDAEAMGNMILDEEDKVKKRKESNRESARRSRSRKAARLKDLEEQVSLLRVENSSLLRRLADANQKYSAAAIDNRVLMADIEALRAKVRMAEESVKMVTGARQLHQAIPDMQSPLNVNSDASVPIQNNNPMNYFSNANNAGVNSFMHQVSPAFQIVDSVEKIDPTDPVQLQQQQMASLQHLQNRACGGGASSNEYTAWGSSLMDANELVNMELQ
The assay is described as follows: protein-binding microarray (RPBM); PBS, 2% BSA, 51.3 ng/ul salmon testes DNA, 50 uM zinc acetate, 200 nM TF, 25 C, 1 h; high values mean tight binding. Conditions: protein: recombinant; tags: N-terminal polyhistidine and DsRed monomer fusion (pET32a); chain copies: 2; label: CyDye5-dUTP incorporated in the synthesized complementary strand; 3' TTTTT single-stranded linker to array surface; dsDNA, one strand shown. In short, it runs like this: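 The binding signal is fluorescence intensity per feature, in arbitrary units, read on an Axon 4000B scanner. Polyhistidine- and DsRed-tagged transcription factors (N-terminal fusions) from E. coli BL21-CodonPlus were purified on Ni–NTA and applied at 200 nM for 1 h at 25 °C to a double-stranded, BSA-blocked custom Agilent array in buffer with 50 µM zinc acetate.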
For “TGACCTAATACATTCATGCTGACTAGCGTTTACGTGGCAACGGAGTCACCTAGTGCAG”, the binding signal was 14100 fluorescence intensity (a.u.). Regarding “TTTTCCAACTTACCTCCTTCATTTTCCACGCGCACATTTTCGGAGTCACCTAGTGCAG”, the binding signal is 65500 fluorescence intensity (a.u.). Take “CATGTCAGGACGCCACGTCATCATGCTCTCTCTTTCCCCTCGGAGTCACCTAGTGCAG”: the binding signal is 33600 fluorescence intensity (a.u.).

As to “CCACGCTAAAATTGGAAGTTTGACTAAAATTAGAAGTTTACGGAGTCACCTAGTGCAG”, the binding signal was 60200 fluorescence intensity (a.u.). As to “AAGTCCGATTCGTGAGTCACAGATGTTGACTCGCCGAAAACGGAGTCACCTAGTGCAG”, the binding signal was 5350 fluorescence intensity (a.u.). Take “TCCCGTCTCGTCCGTCGTCTCCTCCGCTCCTTGCGCCAAGCGGAGTCACCTAGTGCAG”: the binding signal was 3200 fluorescence intensity (a.u.). Next, “ATAGTGGTTTTGGCTGACGTGGCGCCTACGTGGCTAATTTCGGAGTCACCTAGTGCAG”: 19600 fluorescence intensity (a.u.). Consider “ATTGGGGAGAGGAGCTGGGCGAGGCGGGGCTTGGGCTCGGCGGAGTCACCTAGTGCAG”, for which the binding signal was 3390 fluorescence intensity (a.u.).

For “GTAATTACAGCTCATGATTTTCTCTCTCTCTCTCTCTCTACGGAGTCACCTAGTGCAG”, the binding signal was 19500 fluorescence intensity (a.u.).

As to “GCGGTGGCGGTTGGGGTGGCGAGTGGGGAGGAGGAGGCGGCGGAGTCACCTAGTGCAG”, the binding signal was 5880 fluorescence intensity (a.u.). As for “GTGTTCGACGAAATGCCAACAAGGAACGTGGTGGCGTGGACGGAGTCACCTAGTGCAG”, the figure is 3500 fluorescence intensity (a.u.); as for “GTACTCCGTACTAGTAGTGGCACTCAATGTTCGGTATCTGCGGAGTCACCTAGTGCAG”, 50200 fluorescence intensity (a.u.).

“AGATCTGCACAACCATAACGGCTAAAGAGGAGATACCAAACGGAGTCACCTAGTGCAG”: the binding signal was 65500 fluorescence intensity (a.u.). With “GGAAAGAGAAGAGAGGAAAGAGAGATGACGTGGACACCTGCGGAGTCACCTAGTGCAG”, the binding signal is 21100 fluorescence intensity (a.u.).

In the case of “CCTTCCACATATGCTCATTCGAAAGTAACAAATTCACTCGCGGAGTCACCTAGTGCAG”, the binding signal was 3190 fluorescence intensity (a.u.). Take “GGATTGGCGACTCGACGTTGACAACATGACATATGAGGTACGGAGTCACCTAGTGCAG”: the binding signal is 4210 fluorescence intensity (a.u.).

For the sequence “ATAATGCATTTAGTATTGCCACCCTGTACTAATAGATGTTCGGAGTCACCTAGTGCAG”, the binding signal was 3810 fluorescence intensity (a.u.). As for “CCCCGCTTCGCCGCCGGCCGCCTCTCTCTTCTCAAGAGTCCGGAGTCACCTAGTGCAG”, the binding signal was 3340 fluorescence intensity (a.u.). Consider “TGTAAGCATCAGCATGTCAAGGTTAACACCTCACTATCTCCGGAGTCACCTAGTGCAG”, for which the binding signal was 4630 fluorescence intensity (a.u.).

In the case of “CTTCTAGCTGACACCTGTGCGCCGCCGCCTAATTTCAACTCGGAGTCACCTAGTGCAG”, the binding signal was 3930 fluorescence intensity (a.u.). Next, “AGCTTCGGTTTTCTTACTCAGCACAACGGGGTGGTGGCGCCGGAGTCACCTAGTGCAG”: 5360 fluorescence intensity (a.u.); “GTCTGGATCAGAGCTGTCCACATTGGTTGTATTCCTCTTTCGGAGTCACCTAGTGCAG”: 3620 fluorescence intensity (a.u.). For “GTTGTCAAATGAGTCAATTAGATATTTCCAACCCACACTACGGAGTCACCTAGTGCAG”, the binding signal is 4900 fluorescence intensity (a.u.).

Turning to “CGGTGGTTTTGGCTGACGTGGCACCTATGTGGCAAATTTGCGGAGTCACCTAGTGCAG”, the binding signal is 7870 fluorescence intensity (a.u.). Next, “AACAAATATCGTTCCTCGGTGTCGTCATCGTGTTTGGATCCGGAGTCACCTAGTGCAG”: 6670 fluorescence intensity (a.u.); “GACACTTACAAGCACTGCGGCGTTACCATTTTATGGAACTCGGAGTCACCTAGTGCAG”: 3220 fluorescence intensity (a.u.); “CAGGATGCCACGTCAGCGCCCTCTATCTCTTTCCCCTCCTCGGAGTCACCTAGTGCAG”: 51300 fluorescence intensity (a.u.).

For “ATTCTGTCTCCTTTGCCTGTCGTCACGCTGTCATCACGCTCGGAGTCACCTAGTGCAG”, the binding signal was 4480 fluorescence intensity (a.u.).

As for “TTGGAGTCCGTGCTGCAGCTGGCTACAGATCTGTAGCCCGCGGAGTCACCTAGTGCAG”, the binding signal was 37600 fluorescence intensity (a.u.). “ATGGTGGAGAAGGTGACGATGACACGAGGTGATCTGGATCCGGAGTCACCTAGTGCAG”: the binding signal is 3680 fluorescence intensity (a.u.).

Consider “ATTTATCATTATTAACTAATAATAACATTGATGTAATTAACGGAGTCACCTAGTGCAG”, for which the binding signal is 3400 fluorescence intensity (a.u.).

Consider “CTTGCACAAGTACAGTACGTGTACATGCATGTATGCTACCCGGAGTCACCTAGTGCAG”, for which the binding signal is 5700 fluorescence intensity (a.u.).

In the case of “CAAACCCTAGCTCATATGGTTGTAGTCTTAGCTACTATCACGGAGTCACCTAGTGCAG”, the binding signal is 50500 fluorescence intensity (a.u.). Regarding “TAACACAACTATTTACTCAGCTCACGTGTTTCATTAACAACGGAGTCACCTAGTGCAG”, the binding signal is 3340 fluorescence intensity (a.u.). Regarding “AAAGCCTCGCCGCCATCTCTCTCCACCACCCAAAATTTCTCGGAGTCACCTAGTGCAG”, the binding signal was 35600 fluorescence intensity (a.u.). With “TTGGAAGTTTATGTGTGTAGAAAAGTTTTGATGTAATGAACGGAGTCACCTAGTGCAG”, the binding signal is 44400 fluorescence intensity (a.u.). As for “ATTATTCATAAGCTGAATATTCTTATTCATACATTCGGATCGGAGTCACCTAGTGCAG”, the figure is 6460 fluorescence intensity (a.u.).

As to “TACTAGTGTGGACATGTTCCCCTTTTCAGGAAGATGGCAGCGGAGTCACCTAGTGCAG”, the binding signal was 40300 fluorescence intensity (a.u.). Next, “CGTACTCATCTCCTACACATCATCTCCAATTAATCTAATTCGGAGTCACCTAGTGCAG”: 3180 fluorescence intensity (a.u.); “GCCACACCCACACTGACACACATATACAAGCCAGAGAGATCGGAGTCACCTAGTGCAG”: 3280 fluorescence intensity (a.u.); “GCCTTCCCTTCCTTCCTCTGCCAATGGCCGCGCGTCAGCCCGGAGTCACCTAGTGCAG”: 3390 fluorescence intensity (a.u.). As to “TAATAAGAGGCTGTAAGTCGGCTAAATGCTGAGGTGGAGGCGGAGTCACCTAGTGCAG”, the binding signal was 8660 fluorescence intensity (a.u.). As to “CACCCTTAAATCATATATGTGGTTTTAATATTTGGGGATGCGGAGTCACCTAGTGCAG”, the binding signal is 33200 fluorescence intensity (a.u.).

Consider “GAGCCGCTGATCCGCTGCACGGCGGCGCGGAGCGCGTCGACGGAGTCACCTAGTGCAG”, for which the binding signal is 39100 fluorescence intensity (a.u.). Next, “GGTGGCGGCGCGGGCCGGGCGGCGGCGGCGGCGGCGGCTCCGGAGTCACCTAGTGCAG”: 40400 fluorescence intensity (a.u.); “ACGCAGCGGGCCAACTCCAACTCATCCCCAGCCTCCACCACGGAGTCACCTAGTGCAG”: 4360 fluorescence intensity (a.u.). As for “AAGTCCTCCCACAAGTCAACCAACCAAAACCACGTCCAAACGGAGTCACCTAGTGCAG”, the figure is 3420 fluorescence intensity (a.u.); as for “ACCTCCGGCCCACGGACGCGACGCGCTTACACACATGGCCCGGAGTCACCTAGTGCAG”, 3580 fluorescence intensity (a.u.). For “TGCTTCGCCAGTGAATCGCGTGGATATAAATGGGCCTCTCCGGAGTCACCTAGTGCAG”, the binding signal was 3440 fluorescence intensity (a.u.).

Regarding “GACTTAACTTTAGTCCCTGTATTTAGACACTAATTTAGAGCGGAGTCACCTAGTGCAG”, the binding signal is 65500 fluorescence intensity (a.u.). With “AAAGCCAAACAAGTGTCCAAACGGCTAGGAGTCAACCTCGCGGAGTCACCTAGTGCAG”, the binding signal was 41200 fluorescence intensity (a.u.).

With “ATTAGGCTCAAAAGATTCGTCTCGCGATTTTCAGACGAGCCGGAGTCACCTAGTGCAG”, the binding signal is 41800 fluorescence intensity (a.u.). Turning to “GTGCTGTTCCTGCATGTGCATGCATGTATGAGTACGTACGCGGAGTCACCTAGTGCAG”, the binding signal is 3910 fluorescence intensity (a.u.). For the sequence “GTAACTAAAGATACAAAATTATTAGTGTAACCGGAGGCATCGGAGTCACCTAGTGCAG”, the binding signal is 34600 fluorescence intensity (a.u.). Consider “AGGACACGTAGCATTTCCTCCTCAAGCAAGAGGAGCAGTACGGAGTCACCTAGTGCAG”, for which the binding signal was 4000 fluorescence intensity (a.u.).
